# Experimental data published in PubChem BioAssay (NCI).
# “And” between values parts separate entries of the source, which are not always exact repeats. Identical values can stand only once. This is part of a sample that, as a whole, favours compounds with a hit. Of some 83,000 tested, about 20% had one in any assay.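 Percent growth is the endpoint: 0 to 100 indicates growth inhibition (40 means 60% inhibition), 0 means no net growth, and negative values indicate cell death.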 The source made the active and inactive calls. The calls were made as follows: active = growth percent below 10; inactive = the rest.
# Columns and labels:
# Test in all cases: NCI-60 one-dose screen, 48 h (100 = growth as untreated, 0 = no growth, -100 = all killed)
# Details in all cases: 10 µM unless noted
# NCI-H23 lung = system: NCI-H23 lung
# NCI-H226 lung = system: NCI-H226 lung
# NCI-H322M lung = system: NCI-H322M lung
# HOP-62 NSCLC = system: HOP-62 NSCLC
# NCI-H460 lung = system: NCI-H460 lung
# HOP-92 NSCLC = system: HOP-92 NSCLC
# NCI-H522 lung = system: NCI-H522 lung
# A549/ATCC NSCLC = system: A549/ATCC NSCLC
# 786-0 renal = system: 786-0 renal
# COLO 205 colon = system: COLO 205 colon
# DU-145 prostate = system: DU-145 prostate
# K-562 leukemia = system: K-562 leukemia
# MALME-3M melanoma = system: MALME-3M melanoma
# MDA-MB-231 breast = system: MDA-MB-231 breast
# RXF 393 renal = system: RXF 393 renal
# SF-268 CNS = system: SF-268 CNS
# SF-295 CNS = system: SF-295 CNS
# SF-539 CNS = system: SF-539 CNS
# UACC-257 melanoma = system: UACC-257 melanoma
Compound,growth (NCI-H23 lung),growth (NCI-H226 lung),growth (NCI-H322M lung),growth (HOP-62 NSCLC),growth (NCI-H460 lung),growth (HOP-92 NSCLC),growth (NCI-H522 lung),growth (A549/ATCC NSCLC),growth (786-0 renal),growth (COLO 205 colon),growth (DU-145 prostate),growth (K-562 leukemia),growth (MALME-3M melanoma),growth (MDA-MB-231 breast),growth (RXF 393 renal),growth (SF-268 CNS),growth (SF-295 CNS),growth (SF-539 CNS),growth (UACC-257 melanoma)
CCN(CC)CC(=O)Nc1ccc2ncnc(Nc3ccc(Oc4cccc(F)c4)c(Cl)c3)c2c1,74.9% (inactive),87.6% (inactive),65.6% (inactive),80.4% (inactive),36.9% (inactive),39.5% (inactive),64.6% (inactive),55.7% (inactive),59.7% (inactive),68.8% (inactive),57% (inactive),2.08% (active),45.2% (inactive),49.3% (inactive),43.2% (inactive),58.8% (inactive),87.2% (inactive),83.5% (inactive),67.2% (inactive)
Nc1ccc(S(=O)(=O)c2ccc(N)cc2)cc1,99.8% (inactive) and 99.3% (inactive),92.2% (inactive) and 103% (inactive),96.7% (inactive) and 81.5% (inactive),107% (inactive),109% (inactive) and 102% (inactive),70.4% (inactive) and 87% (inactive),110% (inactive) and 94.6% (inactive),98.5% (inactive),103% (inactive) and 112% (inactive),115% (inactive) and 95.2% (inactive),115% (inactive) and 113% (inactive),104% (inactive) and 144% (inactive),109% (inactive) and 121% (inactive),108% (inactive) and 112% (inactive),104% (inactive) and 108% (inactive),112% (inactive) and 108% (inactive),94.4% (inactive),103% (inactive) and 97.6% (inactive),103% (inactive) and 93.4% (inactive)
Cc1ccc2nc3ccccc3c(NCc3ccc(Cl)cc3)c2c1,46% (inactive),72.3% (inactive),55.9% (inactive),65.3% (inactive),29.5% (inactive),-4.63% (active),54.2% (inactive),40.8% (inactive),34.7% (inactive),-53.3% (active),51.4% (inactive),2.63% (active),-14% (active),37.7% (inactive),29% (inactive),79.1% (inactive),43.7% (inactive),40.2% (inactive),-2.88% (active)
C[C@@H]1O[C@@H](O[C@H]2[C@@H](OC(=O)[C@]34CCC(C)(C)C[C@H]3C3=CC[C@@H]5[C@@]6(C)C[C@H](O)[C@H](O[C@@H]7O[C@H](CO)[C@@H](O)[C@H](O)[C@H]7O)[C@@](C)(CO)[C@@H]6CC[C@@]5(C)[C@]3(C)C[C@H]4O)OC[C@@H](O)[C@@H]2O)[C@H](O)[C@H](O[C@@H]2OC[C@@H](O)[C@H](O[C@@H]3OC[C@](O)(CO)[C@H]3O[C@@H]3OC[C@@H](O)[C@H](O)[C@H]3O)[C@H]2O)[C@H]1O[C@@H]1OC[C@](O)(CO)[C@H]1O,48.7% (inactive),99.2% (inactive),56.4% (inactive),74% (inactive),110% (inactive),103% (inactive),29.8% (inactive),50.2% (inactive),46.9% (inactive),2.01% (active),78.5% (inactive),58.2% (inactive),89.9% (inactive),74.1% (inactive),70.7% (inactive),85.7% (inactive),62.3% (inactive),85.5% (inactive),56.2% (inactive)
CN(Cc1ccccc1)c1nc(Cl)c(C2CC(c3ccc4c(c3)OCO4)=NN2c2cc(Cl)cc(Cl)c2)s1 (stereo not drawn),96.2% (inactive),102% (inactive),99.9% (inactive),89.2% (inactive),103% (inactive),99% (inactive),94.2% (inactive),90.7% (inactive),90% (inactive),93.6% (inactive),101% (inactive),90.2% (inactive),95% (inactive),101% (inactive),109% (inactive),94.8% (inactive),93.8% (inactive),103% (inactive),106% (inactive)
COc1ccc(C/C(C)=C(\c2ccc(O)cc2)c2ccc(OCCCN(C)C)cc2)cc1,91.8% (inactive),94.2% (inactive),94% (inactive),111% (inactive),93.7% (inactive),68.7% (inactive),91.5% (inactive),90.6% (inactive),101% (inactive),97% (inactive),101% (inactive),70.4% (inactive),97.1% (inactive),106% (inactive),89.5% (inactive),88.1% (inactive),104% (inactive),107% (inactive),92.4% (inactive)
CCCN1C(=O)/C(=c2\sc3n(c2=O)NC2C(N=3)N(CC)C(=O)N2CC)c2ccccc21 (stereo not drawn),38.8% (inactive),69.3% (inactive),55% (inactive),50.8% (inactive),18.5% (inactive),86.2% (inactive),11.9% (inactive),42% (inactive),53.3% (inactive),23% (inactive),33.5% (inactive),13.7% (inactive),61.8% (inactive),24.4% (inactive),-3.07% (active),70% (inactive),39.6% (inactive),1.12% (active),47.5% (inactive)
O=c1c2c([nH]c3ccccc13)CCCC2,100% (inactive) and 68.1% (inactive),100% (inactive),113% (inactive) and 77.7% (inactive),98.5% (inactive) and 40.1% (inactive),99.8% (inactive) and 22.8% (inactive),83.9% (inactive) and 52.4% (inactive),92.4% (inactive) and 37.6% (inactive),93.8% (inactive) and 56.3% (inactive),107% (inactive) and 74.3% (inactive),94.5% (inactive) and 8.36% (active),106% (inactive) and 70.7% (inactive),95.9% (inactive) and 11.3% (inactive),104% (inactive) and 36.8% (inactive),95.8% (inactive) and 54.9% (inactive),105% (inactive) and 63.4% (inactive),98.8% (inactive) and 53.2% (inactive),95.4% (inactive) and 13.1% (inactive),99.5% (inactive) and 46% (inactive),100% (inactive) and 58.8% (inactive)
NS(=O)(=O)OCC1OC(n2cnc3cncnc32)C(O)C1O (stereo not drawn),6.16% [0.1 µM] (active) and 3.98% [0.1 µM] (active),16.8% [0.1 µM] (inactive),-26.7% [0.1 µM] (active) and 12.1% [0.1 µM] (inactive),-21.5% [0.1 µM] (active) and -12.7% [0.1 µM] (active),2.5% [0.1 µM] (active) and 0.409% [0.1 µM] (active),10.2% [0.1 µM] (inactive) and 3.58% [0.1 µM] (active),2.73% [0.1 µM] (active) and -11.8% [0.1 µM] (active),11.1% [0.1 µM] (inactive) and 13.4% [0.1 µM] (inactive),8.57% [0.1 µM] (active) and 11.9% [0.1 µM] (inactive),32.2% [0.1 µM] (inactive) and 27.1% [0.1 µM] (inactive),13.2% [0.1 µM] (inactive),9.29% [0.1 µM] (active) and 7.85% [0.1 µM] (active),81.6% [0.1 µM] (inactive) and 50.7% [0.1 µM] (inactive),-25.1% [0.1 µM] (active) and -14.3% [0.1 µM] (active),11.7% [0.1 µM] (inactive) and 1.25% [0.1 µM] (active),9.46% [0.1 µM] (active) and 13.5% [0.1 µM] (inactive),24% [0.1 µM] (inactive),-2.66% [0.1 µM] (active) and -4.82% [0.1 µM] (active),60.8% [0.1 µM] (inactive) and 58.2% [0.1 µM] (inactive)
O=C(Cn1cc(CN2CCN(c3ccnc4cc(Cl)ccc34)CC2)nn1)Nc1cccc([N+](=O)[O-])c1,99.1% (inactive),86.3% (inactive),91.9% (inactive),71.9% (inactive),98% (inactive),71.4% (inactive),71.7% (inactive),84.8% (inactive),88% (inactive),101% (inactive),100% (inactive),68.8% (inactive),102% (inactive),64.8% (inactive),77.2% (inactive),84.6% (inactive),100% (inactive),88.7% (inactive),98.3% (inactive)
C=C1CCC2C3(C)COC(c4ccc(NC(C)=O)cc4)OC3CCC2(C)C1C/C=C1/C(=O)OCC1O (stereo not drawn),36.4% (inactive),64.5% (inactive),89% (inactive),85.5% (inactive),66.2% (inactive),72.6% (inactive),29.5% (inactive),35.9% (inactive),57.1% (inactive),82.6% (inactive),108% (inactive),18.7% (inactive),66.6% (inactive),87.3% (inactive),62.6% (inactive),94% (inactive),25.1% (inactive),69.6% (inactive),30.5% (inactive)
O=C1Nc2ccccc2/C1=C/c1cccn1CCCCCn1c2ccccc2c(=O)c2ccccc21,69.6% (inactive),70% (inactive),98.8% (inactive),58.3% (inactive),95.9% (inactive),65.5% (inactive),66.3% (inactive),81.4% (inactive),105% (inactive),56.2% (inactive),97.9% (inactive),52.1% (inactive),84.5% (inactive),69.3% (inactive),89.2% (inactive),83.3% (inactive),93.1% (inactive),94.2% (inactive),106% (inactive)
